Results from ChEMBL document CHEMBL5308504, “Tm Shift (DSF) assay results for EUbOPEN Chemogenomics Library” (2023).

What was measured:
[1] = target: Bromodomain-containing protein 4 (Homo sapiens) (UniProt O60885); details: Compound concentration 20.0 uM, Protein concentration 2.0 uM, Result type QC Liability
[2] = target: T1, Transcription intermediary factor 1-alpha (Homo sapiens) (UniProt O15164); details: Compound concentration 20.0 uM, Protein concentration 2.0 uM, Result type QC Liability
T1 sequence (whole entry): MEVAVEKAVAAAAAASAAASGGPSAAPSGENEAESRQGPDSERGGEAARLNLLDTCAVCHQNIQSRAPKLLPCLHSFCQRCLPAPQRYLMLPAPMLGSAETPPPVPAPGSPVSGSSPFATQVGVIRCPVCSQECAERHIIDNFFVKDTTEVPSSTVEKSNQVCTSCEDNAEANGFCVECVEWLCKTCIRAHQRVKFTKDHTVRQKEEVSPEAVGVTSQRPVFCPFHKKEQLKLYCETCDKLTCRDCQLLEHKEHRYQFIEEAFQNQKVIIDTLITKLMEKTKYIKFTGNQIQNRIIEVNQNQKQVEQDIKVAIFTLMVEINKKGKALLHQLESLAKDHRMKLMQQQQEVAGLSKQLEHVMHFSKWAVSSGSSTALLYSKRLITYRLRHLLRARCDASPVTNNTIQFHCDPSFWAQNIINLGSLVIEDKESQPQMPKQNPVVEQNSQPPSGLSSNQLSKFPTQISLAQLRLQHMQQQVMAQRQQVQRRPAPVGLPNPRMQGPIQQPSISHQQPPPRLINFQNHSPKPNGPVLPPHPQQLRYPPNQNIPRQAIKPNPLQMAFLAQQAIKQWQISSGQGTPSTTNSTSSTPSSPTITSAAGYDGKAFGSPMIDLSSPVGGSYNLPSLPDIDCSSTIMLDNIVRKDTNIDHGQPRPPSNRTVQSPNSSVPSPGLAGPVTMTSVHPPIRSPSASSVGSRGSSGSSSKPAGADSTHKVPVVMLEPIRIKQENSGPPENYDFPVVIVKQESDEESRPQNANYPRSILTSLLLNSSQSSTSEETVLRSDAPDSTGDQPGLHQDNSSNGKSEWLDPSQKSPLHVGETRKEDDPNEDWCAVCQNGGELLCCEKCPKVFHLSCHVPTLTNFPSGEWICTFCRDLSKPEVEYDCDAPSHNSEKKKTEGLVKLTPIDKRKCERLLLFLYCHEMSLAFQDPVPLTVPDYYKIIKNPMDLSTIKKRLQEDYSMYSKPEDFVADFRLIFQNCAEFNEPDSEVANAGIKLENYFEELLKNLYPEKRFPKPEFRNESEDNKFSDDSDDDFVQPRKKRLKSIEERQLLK

| Structure (SMILES) | ΔTm [1] [°C] | ΔTm [2] [°C] |
| --- | --- | --- |
| CN1CCN(c2ccc(/C=C(\C#N)c3ccccc3Br)cc2)CC1 | -4.31 | -4.7 |
| NCC1CCC(CNc2nc(NCc3ccccc3OC(F)(F)F)ncc2[N+](=O)[O-])CC1 (stereo not drawn) | -3.36 | -1.36 |
| C=CC(=O)Nc1ccc(C(=O)Nc2[nH]nc3c2CN(C(=O)N[C@H](CN(C)C)c2ccccc2)C3(C)C)cc1 | 0.61 | -2.21 |
| Cc1nc2ccc(Oc3ccc(F)cc3)cc2c(=O)n1C[C@H]1CCCN(C(C)C)C1 | 0.67 | 0.18 |
| Cc1csc(-c2nnc(Nc3ccc(Oc4ncccc4-c4ccnc(N)n4)cc3)c3ccccc23)c1 | 11.5 | -1.04 |
| N=C(N)NCCC[C@H](NC(=O)C(c1ccccc1)c1ccccc1)C(=O)NCc1ccc(CNC(N)=O)cc1 | 0.06 | 0.24 |
| COc1cc(-c2nn([C@H]3CC[C@H](N4CCN(C(C)=O)CC4)CC3)c3ncnc(N)c23)ccc1NC(=O)c1cc2ccccc2n1C | 0.13 | -0.55 |
| Cn1nc(C(=O)NCc2ccc(C(=O)O)cc2)cc1-c1ccc2[nH]ccc2c1 | -0.1 | 0.43 |
| CN(C)CCCN1c2ccccc2Sc2ccc(Cl)cc21 | -1.94 | -3.45 |
| CN(C)CC#Cc1ccc2[nH]c3c(c2c1)-c1nc(N)ncc1CCC3 | -1.33 | -0.98 |
| NC1(c2ccc(-c3nc4c(O)ccnn4c3-c3ccccc3)cc2)CCC1 | -0.63 | -1.89 |
| Cc1nc(-c2ccc(C(F)(F)F)cc2)sc1C(=O)NCc1ccc(OC(C)(C)C(=O)O)cc1 | -2.8 | -1.73 |
| CCNC1=N[C@@H]2[C@@H](O)[C@H](O)[C@@H](CO)O[C@@H]2S1 | -1.49 | -2.58 |
| N=C(N)Nc1cc(C2CCNCC2)cc(C(F)(F)F)c1 | -0.1 | 0.35 |
| CC(C)NC(=O)[C@H]1CCC[C@H]1Nc1nc(Nc2ccc(CN(C)C)cc2)ncc1Br | -3.19 | -4.42 |
| CC[C@@H](Nc1c(C#N)c(-c2ccc(-c3cccc(C)c3F)cc2)nc2cnccc12)C(=O)O | -1.25 | -1.3 |
| CNc1nc(-c2ccc3c(N)n[nH]c3c2)cc(N2C[C@@H](C(=O)NC3CCCCC3)CC[C@H]2C)n1 | 0.26 | -2.05 |
| CC(C)(C)c1cnc(CSc2cnc(NC(=O)C3CCNCC3)s2)o1 | 0.24 | -1.61 |
| CC(C=CC1=C(C)CCCC1(C)C)=CC=CC(C)=CC(=O)O | -5.12 | -4.24 |
| COc1cc(C(N)=O)ccc1Nc1ncc2c(n1)N(CCC(C)C)[C@H](C)C(=O)N2C | 6.98 | -0.48 |
| CCn1c(-c2nonc2N)nc2cncc(C(=O)N3CC[C@H](N)C3)c21 | -0.13 | -1.91 |
| O[C@]1(C(F)(F)F)CCCC[C@H]1Nc1ccc(F)cc1 | -1.92 | -2.51 |
| COCCNC1CCC(Nc2cc(-c3csc(NCC4(C#N)CCOCC4)n3)c(Cl)cn2)CC1 (stereo not drawn) | -0.18 | -2.77 |

| Structure (SMILES) | ΔTm [1] [°C] | ΔTm [2] [°C] |
| --- | --- | --- |
| Cc1cccc(CC(=O)N2CCc3c2ccc(-c2cn(C)c4ncnc(N)c24)c3F)n1 | -0.38 | -2.22 |
| COc1ccc(COc2ccc(Cc3cnc(N)nc3N)cc2OC)cc1 | -1.17 | -1.22 |
| CCO[C@H](COc1ccc(C(F)(F)F)cc1)CSc1ccc(OCC(=O)O)c(C)c1 | -2.72 | -3.26 |
| O=C(O)C[C@H]1CCn2c1c(Sc1ccc(Cl)cc1)c1ccc(F)cc12 | 0 | -1.67 |
| CC1CCN(C(=O)[C@@H](CCn2cccc2C#N)NS(=O)(=O)c2cccc3[nH]ccc23)CC1 | -1.03 | 0.52 |
| CC[C@@H](C(=O)OC)n1c(=O)c2ccccc2n(Cc2cn(C)c3cccc(C)c23)c1=O | 1.22 | 0.71 |
| N#Cc1ccc(C#CC[C@@H](C#N)NC(=O)[C@@H]2CCCCN2)cc1F | -1.93 | 0.36 |
| N#CN1CC[C@@H](C(=O)Nc2nc3c(s2)CN(C(=O)CN=[N+]=[N-])CC3)C1 | -1.95 | -0.82 |
| COc1ccccc1[C@@H]1CNCCC12CCN(C(=O)[C@](OC)(c1ccccc1)C(F)(F)F)CC2 | -0.33 | 0.2 |
| C[C@H](CCC(=O)O)[C@H]1CC[C@H]2[C@@H]3CC[C@@H]4C[C@H](O)CC[C@]4(C)[C@H]3C[C@H](O)[C@]12C | -3.05 | -3.23 |
| COc1cc(-c2cncc(-c3cnn(C4CCNCC4)c3)c2)cc(OC)c1OC | 0.84 | -1.81 |
| CCCCc1c(-c2ccccc2)nc(N)nc1-c1ccc(OCc2ccccc2)c(F)c1F | -11.4 | -1.94 |
| Cc1nccc(COC(=O)N2C[C@@H]3[C@@H](CNC(=O)c4ccc5[nH]nnc5c4)[C@@H]3C2)n1 | -4.78 | 0.34 |
| CN(C(=O)c1ccccc1)c1ccc2c(c1)[nH]/c(=N\C(=O)c1ccc(Br)s1)n2CCC(N)=O | -2.77 | -1.25 |
| Cn1nccc1-c1ccc(Sc2cccc(C3(C(N)=O)CCOCC3)c2)cc1 | -0.19 | 0.56 |
| CN(C)C/C=C/C(=O)Nc1cc2c(Nc3ccc(F)c(Cl)c3)ncnc2cc1OC[C@@H]1CCCO1 | -0.58 | -0.17 |
| O=C(CNCc1cc2ccccc2[nH]1)N[C@H]1CC[C@@H](c2nc3ccccc3[nH]2)CC1 | -0.08 | -0.53 |
| Cn1cnc(Cn2ccc3ccc(CNCc4[nH]c5ccccc5c4[C@@H]4NC(=O)c5ccc(O)cc54)cc32)c1 | -1.28 | 0.32 |
| CCN1C(=O)c2cc(C)ccc2N(C)c2ncccc21 | -1.19 | 0.2 |
| O=C(NC[C@@H]1[C@H]2CN(C(=O)OCc3cc(C(F)(F)F)cc(C(F)(F)F)c3)C[C@@H]12)c1ccc2[nH]nnc2c1 | 2.07 | 1.3 |
| COc1ccc(S(=O)(=O)N2CCOCC2)cc1Nc1ccc2c(n1)N(C1CCOCC1)[C@H](C)C(=O)N2C | 5.07 | -1.05 |
| COc1ccc(-c2c(-c3ccccc3)oc3ncnc(O[C@H](C)CCCCC(=O)O)c23)cc1 | -0.98 | -1.53 |
| Cc1cnc(-c2cnc(NCCNc3ccc(C#N)cn3)nc2-c2ccc(Cl)cc2Cl)[nH]1 | -2.28 | -0.78 |

| Structure (SMILES) | ΔTm [1] [°C] | ΔTm [2] [°C] |
| --- | --- | --- |
| N=C(N)NCCC[C@@H](NC(=O)C(c1ccccc1)c1ccccc1)C(=O)NCc1ccc(CNC(N)=O)cc1 | 0.42 | 0.26 |
| O=C1Nc2nc(-c3c(O)cccc3OCC3CC3)cc([C@@H]3CCCNC3)c2CO1 | -0.38 | 0.45 |
| O=C(Nc1ccc(N2CCC(C(=O)N3CCOCC3)CC2)cc1)c1cnc(Oc2ccccc2)nc1 | -0.8 | -0.59 |
| CC(C)C(=O)N1CCC(c2cn(C)c3ncc(NC(=O)c4cccc(C#N)c4)c(C(F)(F)F)c23)CC1 | -2.27 | -2.5 |
| CCN1C(=O)/C(=C(\NC2CCN(C)CC2)c2ccc3c(c2)OCO3)c2cc(C(C)=O)ccc21 | -12 | 0.3 |
| CS(=O)(=O)CCNCc1ccc(-c2ccc3ncnc(Nc4ccc(OCc5cccc(F)c5)c(Cl)c4)c3c2)o1 | -2.54 | -3.02 |
| CCOC(=O)CS(=O)(=O)c1ccc([C@@H](CO)NC(=O)c2cc3c(Cl)c(Cl)c(C)cc3n2C)cc1 | -3.35 | -0.06 |
| C=CC(=O)Nc1cccc(C)c1Nc1ncc2cc(-c3c(Cl)c(OC)cc(OC)c3Cl)ccc2n1 | 0.13 | 0 |
| COc1cc(C)c(S(=O)(=O)N(C)CCOCC(=O)N(C)[C@H]2CCC[C@@H](N3CCN(C)CC3)C2)c(C)c1 | -1.54 | 0.17 |
| Cc1nc2cccnc2n2c(-c3cc(C(C)(C)O)ncc3Cl)nnc12 | -1.96 | -2.03 |
| CC(C)Oc1ccc(Cc2ccc(NC3=NCCN3)cc2)cc1 | -1.86 | -0.24 |
| CC(C)(O)c1cn(-c2ccc(-c3cccc(S(C)(=O)=O)c3)cc2)c(C(C)(C)c2ccccc2Cl)n1 | -4.36 | -3.39 |
| CN1C(=O)[C@@H](NC(=O)c2cc(Cc3ccccc3)on2)COc2ccccc21 | -1.02 | -3.21 |
| O=C(CCCN1CCC(O)(c2ccc(Cl)cc2)CC1)c1ccc(F)cc1 | -3.1 | -2.64 |
| CN(CC(=O)Nc1ccc(F)c(F)c1F)C(=O)c1ccc2c(c1)OCCO2 | -2.94 | -2.59 |
| CCc1nc(C2CCC2)n2nc(-c3ccccc3)[nH]c(=O)c12 | 0.07 | 0.37 |
| CCC(=O)N[C@H]1CC[C@@H](C(=O)N(C)c2ccc(-c3nc4ccccc4o3)cc2)C1 | 0.09 | 0.23 |
| Cc1[nH]nc(C(F)(F)F)c1Cc1sc2c(c1C(=O)N1C[C@](C)(O)CO1)c(=O)n(C)c(=O)n2C(C)C | -1.28 | -0.8 |
| CN(C)CCCNc1ccnc(Nc2cccc(Cl)c2)n1 | -2.63 | -4.21 |
| CN(C)CCC[C@@]1(c2ccc(F)cc2)OCc2cc(C#N)ccc21 | -1.59 | -0.51 |
| COc1cc(-c2cn(C)c(=O)c3cnccc23)c(OC)cc1CN(C)C | -0.72 | 0.32 |
| Nc1c(CC(=O)O)cccc1C(=O)c1ccc(Br)cc1 | -0.6 | -0.77 |
| Fc1ccc(-c2nc(-c3ccc4ccccc4c3F)[nH]c2-c2ccncc2)cc1 | -0.46 | -0.4 |
